# Only some compounds are listed: those with a hit (about 10% of all), similar ones and a draw of the others.
# VDR inhibitor: blocks the human vitamin D receptor; actives 0.93% (n = 400,000); Potency, µM, without a hit: max response, negative = inhibition, most hits filed as inhibitors; AID 504847; VDR-SRC2-3 peptide fluorescence polarization, 2 h; also: potency is read from the fitted curve at half-maximal effect
# Target sequence (P11473 whole entry, looked up): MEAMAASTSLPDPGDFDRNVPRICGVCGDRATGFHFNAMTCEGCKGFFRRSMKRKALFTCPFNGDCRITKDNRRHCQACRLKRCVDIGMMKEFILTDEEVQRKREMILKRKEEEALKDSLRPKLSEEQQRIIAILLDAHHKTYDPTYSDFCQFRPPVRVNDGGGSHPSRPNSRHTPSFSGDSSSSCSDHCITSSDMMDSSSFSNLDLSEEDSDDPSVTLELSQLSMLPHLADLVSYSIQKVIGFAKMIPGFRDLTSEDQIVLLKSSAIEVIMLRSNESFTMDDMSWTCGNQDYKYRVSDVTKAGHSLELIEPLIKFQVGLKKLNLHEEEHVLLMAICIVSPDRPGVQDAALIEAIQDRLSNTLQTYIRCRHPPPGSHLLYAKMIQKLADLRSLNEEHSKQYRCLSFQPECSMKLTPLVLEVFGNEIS
#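 Inhibition of the VDR/SRC2-3 peptide interaction is quantified by fluorescence polarization. Compounds (23 nl, pintool) incubate with the reagents for 2 hours at ambient room temperature.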
# CCT modulator: changes cytosolic chaperonin activity; activity change, % (test concentration not listed), hits read low; AID 651819; actives 0.3% (n = 360,000); purified chaperonin ATPase assay, HTRF ADP detection, 30 min; in the data active = activity change below about -30%
#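 Enzyme 40 or 20 nM (batch-dependent) in Tris pH 7.4/KCl/MgCl2/DTT; cpd 76 uM single point; ATP 10 uM; 30 min 37 °C; Transcreener ADP HTRF detection, 30 min RT; ratio 665/615.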
# G9a inh: inhibitors of human histone lysine methyltransferase G9a. G9a H3K9 monomethylation, AlphaScreen, 2 h. AID 504332. actives 8.8% (n = 350,000). Potency, µM (titrated, usually from 102 µM), without a hit: at the highest dose activity, negative = inhibition, most hits filed as inhibitors. Q96KQ7; also: potency is read from the fitted curve at half-maximal effect; nearly all actives have a fitted effect of over 75% in size
# Target sequence (Q96KQ7 913-1193 limits assumed): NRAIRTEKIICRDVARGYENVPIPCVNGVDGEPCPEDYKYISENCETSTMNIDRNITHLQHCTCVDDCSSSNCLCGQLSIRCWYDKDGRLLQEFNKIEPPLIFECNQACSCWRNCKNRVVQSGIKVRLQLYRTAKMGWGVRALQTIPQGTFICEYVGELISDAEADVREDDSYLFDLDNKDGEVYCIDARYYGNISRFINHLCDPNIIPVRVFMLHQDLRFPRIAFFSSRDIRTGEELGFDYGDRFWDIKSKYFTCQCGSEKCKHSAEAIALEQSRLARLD
#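 AlphaScreen detection with an anti-monomethyl H3K9 antibody quantified product after a 2 h room-temperature reaction containing 500 nM biotinylated H3K9 peptide, 20 µM SAM and 20 nM enzyme, which had been preincubated 15 min with compound.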
# Sfp PPTase inh: inhibitors of Bacillus subtilis Sfp phosphopantetheinyl transferase; Q9F4F7; Biochemical Sfp PPTase activity, qHTS; Potency, µM, for inactives: largest response in the series, negative = inhibition, usual class: inhibitors; actives 3.5% (n = 310,000); AID 1490;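 also: the enzyme is Sfp with the accession as filed and its product quenches rhodamine fluorescence; potency is read from the fitted curve at half-maximal effect; 0% = enzyme reaction without inhibitor and -100% = no enzyme wells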
#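 With Hepes-Na pH 7.6 buffer containing 10 mM MgCl2, Sfp (15 nM) modified BHQ-2-YbbR (12.5 uM) using rhodamine-CoA (5 uM). Two reads 30 minutes apart at 525/598 nm yielded each well's rate.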
# PLK1 PBD block: PLK1 (human) polo-box domain binding inhibition. Potency, µM, for the others: max response, negative = inhibition, hits mostly inhibitors. actives 2.8% (n = 360,000). AID 720504. P53350. Plk1 PBD binding of FITC phosphopeptide, fluorescence polarization; also: potency is read from the fitted curve at half-maximal effect; series mostly up to about 57 µM; nearly all actives have a fitted effect of over 65% in size
# MmCpn inh: inhibitors of Methanococcus maripaludis chaperonin TRiC (MmCpn); Potency, µM (highest dose often 76.9 µM), for the others: at the top dose activity, negative = inhibition, actives largely listed as inhibitors; purified Mm-Cpn ATPase, ADP Transcreener TR-FRET; actives 0.031% (n = 330,000); also: potency is read from the fitted curve at half-maximal effect; nearly all actives have a fitted effect of over 80% in size
#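 Reaction buffer contained 30 mM Tris pH 7.4, 100 mM KCl, 5 mM MgCl2 and 1 mM DTT. Mm-CPN (25 nM final) hydrolysed 10 uM ATP over 30 min at 37°C; ADP was read by HTRF.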
# * = called active by the depositor; ? = inconclusive; . = not tested or not shown; [ ] = remark or other dose. Unless noted, calls follow the shape of the dose curve; as a rule, active = well fitted curve in the direction sought with a large enough effect; inconclusive = small, poorly fitted or top-dose-only effect, or another doubt; inactive = no such curve, though single readings can be large; an effect the other way counts as inactive or inconclusive. Unless noted, % is scaled to controls: 0 for no effect and ±100 for the full control effect.
SMILES,VDR inhibitor,CCT modulator,G9a inh,Sfp PPTase inh,PLK1 PBD block,MmCpn inh
O=C(CCSc1ccccc1)Nc1nccs1,2%,-1,-4%[59 µM],11%,-11%,1%
O=C(O)c1ccccc1Nc1cccc(OCc2ccc3ccccc3n2)c1,-12%,-2,11µM*,?,-8%,-2%
CN1C(=O)/C(=C\C(=O)c2cccs2)c2ccccc21,28µM*,-1,20µM*,45µM*,17µM*,0%
Cc1cc(Br)ccc1SCC(=O)OCC(=O)NC(C)c1ccccc1 (configuration not stated),?,0,40µM*,-10%,-23%,2%
Cc1ccnc(N=O)c1,-23%,1,.,.,11µM*,-1%
Cc1cc(NC(=O)CCC(=O)N(CC(=O)NC2CCCC2)Cc2ccc3c(c2)OCO3)no1,7%,0,50µM*,6%,-3%,0%
Cc1ccc(C(=O)N2CCc3cc(CNS(=O)(=O)c4cccs4)ccc32)cc1,5%,.,10%[59 µM],.,.,.
CCOC(=O)c1[nH]cnc1C(=O)Nc1ccncc1,-2%,-2,?,-6%,-2%,-4%
O=C1C2=C(c3ccccc31)[N+](=O)[C@@H]1CCCC[C@@H]1N2[O-],-8%,-3,?,56µM*,?,-1%
COC(=O)CC1c2cc(OC)c(OC)cc2CCN1C(=O)Nc1ccc(C)cc1Cl (configuration not stated),14%,.,10%[59 µM],.,.,.
COc1ccc(NC(=O)C2CCCO2)cc1 (configuration not stated),11%,-1,1%[59 µM],18%,1%,0%
O=C(COCc1cc(-c2cccs2)on1)N1CCN(c2ccccc2)CC1,8%,.,-7%[59 µM],.,.,.
CCOC(=O)/C(C#N)=N/Nc1c(C)n(C)n(-c2ccccc2)c1=O,-5%,-2,18µM*,-90%,-2%,0%
CCOc1cc(/C=C2\SC(=N)N(c3nonc3N)C2=O)ccc1OCC(N)=O,-22%,-3,45µM*,-16%,-4%,1%
CC(=Nc1ccccc1)c1sc2ccccc2c1O,-3%,-2,?,-14%,-15%,-13%
CCOC(=O)C1CCCN(C(=O)c2ccc([N+](=O)[O-])cc2)C1 (configuration not stated),6%,0,0%[59 µM],2%,1%,-2%
CCOC(=O)/C(C#N)=C1\SS/C(=C(/C#N)C(=O)OCC)S1,.,.,1.6µM*,10µM*,.,-2%
O=c1cc(-c2ccccc2)nc2cc(-c3ccc(Br)cc3)[nH]n12,-6%,0,?,-10%,-5%,1%
COc1ccc(N2CCC(CNC(=O)Nc3ccc(C)c(C)c3)C2)cc1 (configuration not stated),-12%,-3,2µM*,-19%,-16%,0%
OCCc1c[nH]c2ccccc12,-23%,-1,1%[12.7 µM],21%,9%,-1%
CCOC(=O)N1CCN(C2CC(=O)N(c3ccc(Cl)c(Cl)c3)C2=O)CC1 (configuration not stated),2%,0,?,-3%,-13%,0%
Cn1c(=O)c2cc(C(=O)NCCCN3CCN(c4ccc(F)cc4)CC3)sc2c2ccccc21,-5%,.,-49%[59 µM],.,.,.
Cc1snc(S(=O)(=O)/C(C#N)=N/Nc2cccc(C(F)(F)F)c2)c1C#N,-10%,-3,14µM*,2%,?,1%
CN(C)c1ccc(/C=C/c2nc3ccccc3c(=O)[nH]2)cc1,-4%,-1,-20%,10%,3%,-1%
COc1ccc(C(=O)Nc2nc3c(s2)Cc2c(Br)ccc(OC)c2-3)cc1OC,-1%,.,-7%[59 µM],.,.,.
SMILES,VDR inhibitor,CCT modulator,G9a inh,Sfp PPTase inh,PLK1 PBD block,MmCpn inh
CCOc1ccc(C(=O)OCc2cc(=O)n3cc(C)sc3n2)cc1,-4%,.,10%[59 µM],.,.,.
C=CCNc1nc(Cl)nc(Nc2cc(Cl)ccc2OC)n1,?,-2,.,-1%,21µM*,0%
COc1ccc(C2c3c(n(C)c4ccccc34)C(=O)N2CC(=O)Nc2ccc(Cl)cc2)cc1 (configuration not stated),-2%,.,-4%[59 µM],.,.,.
C/C(=N\N=C(c1ccccc1)c1ccccc1)c1ccco1,-13%,-1,-45%,6%,-3%,2%
CCOC(=O)C1CCN(CC(C)(C)NS(=O)(=O)c2ccc(C)cc2)CC1,0%,0,14µM*,-14%,-15%,-2%
CCOc1ccc(Cl)cc1S(=O)(=O)n1nnc2ccccc21,-6%,2,-6%[12.7 µM],7%,27µM*,-2%
COc1ccc(/C(=N/O)C(C)(C)NO)cc1,1%,-1,13µM*,?,-10%,0%
Oc1cccc(Nc2ncnc3c2oc2ccccc23)c1,-1%,-5,50µM*,-8%,2%,-1%
CC(C(=O)NCC(=O)Nc1ccc(F)c(F)c1F)N1CCN(c2ccc(O)cc2)CC1 (configuration not stated),-6%,1,1.4µM*,.,-4%,-4%
COc1ccc(Cn2cc(C(=O)c3ccc(C)c(C)c3)c(=O)c3ccccc32)cc1,-12%,.,-24%[59 µM],.,.,.
O=C(CSc1nnc(-c2ccncc2)n1Cc1ccco1)c1ccc(Cl)cc1,?,-3,?,22µM*,-22%,-1%
Cc1ccc(Cl)cc1N1CCN(Cc2nc3c(c(=O)[nH]c(=O)n3C)n2Cc2ccccc2F)CC1,-14%,0,40µM*,-10%,1%,-1%
Cc1ccc(-n2c(=O)c3c(C)c(C(=O)N(C)C)sc3n(CC(=O)N(C)c3ccccc3)c2=O)cc1C,10%,.,-1%[59 µM],.,.,.
Cc1ccc(-c2cc(-c3ccccc3)c(C#N)c(N)n2)o1,?,-2,2.8µM*,7.9µM*,21µM*,1%
CC(C)Oc1ccc(CCc2n[nH]c(=S)n2-c2ccccc2)cc1,-8%,-5,2.5µM*,3%,9%,1%

# Source: PubChem (National Center for Advancing Translational Sciences (NCATS))
